Compounds with a hit are over-represented: about 1.3% of the library has one in this group of screens.
NCOA2 inhibitor = human SRC2 (NCOA2) inhibition; Q15596; HEK293 GAL4-SRC2 luciferase reporter, luminescence; inhibition, % at 9 µM; 0.17% of 370,000 active;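 active = inhibition above the mean inhibition of all tested compounds plus 3 SD, set per campaign, cut at about 52% in these data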
SRC1 inh = inhibitors of human steroid receptor coactivator 1 (SRC1); HEK293 GAL4-SRC1 luciferase reporter, luminescence; inhibition, % at 3.6 µM; 0.12% of 360,000 active; AID 588354;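 active = inhibition above the campaign mean plus 3 SD, with each screening campaign given its own cutoff, cut at about 60% in these data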
SRC3 inh = inhibits human SRC3 coactivator. Q9Y6Q9. inhibition, % at 3.6 µM. 0.17% of 360,000 active. HEK293 GAL4-SRC3 luciferase reporter, luminescence;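 active = inhibition above a per-campaign cutoff, the mean of all compounds plus 3 SD, cut at about 60% in these data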;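 note: higher means less SRC3-driven luciferase light from the GAL4 reporter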
NR2F2 inh = blocks human COUP-TFII nuclear receptor | 0.7% of 370,000 active | P24468 | HEK293T NGFI-A luciferase reporter, luminescence | inhibition, % at 8.6 µM;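 active = inhibition above a per-plate cutoff, mean inhibition of test wells between control levels plus 3 SD, cut at about 38% in these data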;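 note: cells cotransfected with COUP-TFII expression vector driving the NGFI-A reporter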
Target sequence (P24468 whole entry, looked up): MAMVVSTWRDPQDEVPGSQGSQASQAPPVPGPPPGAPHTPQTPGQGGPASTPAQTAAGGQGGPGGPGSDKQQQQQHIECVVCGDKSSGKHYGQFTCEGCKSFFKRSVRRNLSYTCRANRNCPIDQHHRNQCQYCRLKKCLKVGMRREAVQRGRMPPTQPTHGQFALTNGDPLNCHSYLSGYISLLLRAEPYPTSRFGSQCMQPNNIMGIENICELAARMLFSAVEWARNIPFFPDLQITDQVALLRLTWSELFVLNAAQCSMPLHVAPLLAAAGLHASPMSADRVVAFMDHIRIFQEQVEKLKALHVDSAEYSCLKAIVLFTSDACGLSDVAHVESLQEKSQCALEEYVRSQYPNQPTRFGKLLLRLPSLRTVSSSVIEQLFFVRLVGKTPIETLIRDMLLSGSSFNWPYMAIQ
Gli-Sufu antag = Gli-Sufu pathway antagonism. Sufu-KO-LIGHT fibroblasts, Gli luciferase reporter luminescence. inhibition, % at 5 µM. 0.74% of 340,000 active. AID 588413;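 active = inhibition above about 55%, limit read from the data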
NR5A2 inv ag = NR5A2 inverse agonism in reporter assay. AID 602396. 0.13% of 360,000 active. inhibition, % at 3.6 µM. HEK293T StAR-luciferase reporter, LRH-1 transfected, 24 h. O00482;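 active = inhibition above the mean inhibition of all tested compounds plus 3 SD, cut at about 73% in these data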
Gal4-VP16 ctr = inhibits VP16 reporter, flagging COUP-TFII antagonist hits | shares compounds with NR2F2 inh | HEK293 Gal4-VP16 luciferase reporter, luminescence | inhibition, % at 8.5 µM | 25% of 2,500 active; in the data active = inhibition above about 13%
COUP-TFII conf = COUP-TFII (NR2F2) inhibition, confirmation assay; inhibition, % at 8.5 µM; 45% of 2,500 active; HEK293 NGFI-A luciferase reporter, luminescence; shares compounds with NR2F2 inh;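 active = mean inhibition over three repeats above a set limit taken from the earlier primary screen, cut at about 38% in these data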
Of the large screens only hits and unclear results are named; the others gave an inactive call (follow-up assays come after a bar, where shown).

O=C(Nc1nc2cc3c(cc2s1)OCO3)c1ccco1	none
COc1ccc(Cl)c(-c2cc(C(=O)Nc3ccc(C)c(NS(C)(=O)=O)c3)[nH]n2)c1	none (no result: Gli-Sufu antag)
CC(=O)Nc1ccc(Nc2cc(C)nc3c(-c4ccccc4)cnn23)cc1	NR2F2 inh 42 | Gal4-VP16 ctr inactive | COUP-TFII conf 43
Cc1ccc2nc(-c3cc(-c4ccccc4)no3)cn2c1	none
COc1ccc(CCN2C(=O)CSC2=Nc2ccc(C(C)C)cc2)cc1OC	NR2F2 inh 64 | Gal4-VP16 ctr 14 | COUP-TFII conf 62
Cc1c(C(=O)NCc2ccc(Cl)c(Cl)c2)sc(=O)n1Cc1ccc(C(=O)N(C)C)cc1	NR2F2 inh 50 (no result: Gli-Sufu antag) | Gal4-VP16 ctr inactive | COUP-TFII conf inactive
CN(C)S(=O)(=O)c1cccc(CSCc2cccc(S(=O)(=O)N(C)C)c2)c1	NR2F2 inh 57, Gli-Sufu antag 57 | Gal4-VP16 ctr inactive | COUP-TFII conf 56
COc1cc(-c2cc(C(=O)Nc3c(Cl)cc(Cl)cc3Cl)c3ccccc3n2)cc(OC)c1OC	none
CC(=O)N1CCc2cc(S(=O)(=O)NCCC3=CCCCC3)ccc21	NR2F2 inh 47 | Gal4-VP16 ctr inactive | COUP-TFII conf inactive
CCN(C(=O)c1cccc2c1-c1ccccc1C2=O)c1ccccc1	none (no result: SRC1 inh, SRC3 inh, Gli-Sufu antag, NR5A2 inv ag)
Cc1c(C(=O)NCc2ccc(Cl)c(Cl)c2)sc(=O)n1Cc1ccc(S(=O)(=O)N(C)C)cc1	NR2F2 inh 38 (no result: Gli-Sufu antag) | Gal4-VP16 ctr inactive | COUP-TFII conf inactive
CN1/C(=C\C(=O)C[n+]2ccc3ccccc3c2)C(C)(C)c2ccccc21	NR2F2 inh 79 | Gal4-VP16 ctr 17 | COUP-TFII conf 52
COc1cc(SC)ccc1C(=O)Nc1ncc(C)s1	NCOA2 inhibitor 53, NR2F2 inh 48 | Gal4-VP16 ctr inactive | COUP-TFII conf inactive
COc1ccc(S(=O)(=O)Nc2ccc(Cc3ccncc3)cc2)cc1OC	none
COc1ccccc1NS(=O)(=O)c1cc(NC(=O)c2ccc(Cl)nc2)ccc1Cl	NR2F2 inh 68 | Gal4-VP16 ctr 15 | COUP-TFII conf 60
OCCCNc1ncnc2scc(-c3ccc(Cl)cc3)c12	NR2F2 inh 38 | Gal4-VP16 ctr inactive | COUP-TFII conf inactive
CC(C)Cn1c(N)c(C(=O)COC(=O)/C=C/c2ccccc2)c(=O)n(C)c1=O	NR2F2 inh 44.6 | Gal4-VP16 ctr inactive | COUP-TFII conf inactive
COc1ccc(C(=O)C2CCN(C(=S)NCCc3ccc(OC)c(OC)c3)CC2)cc1	NR2F2 inh 44.0 | Gal4-VP16 ctr inactive | COUP-TFII conf inactive
CN1C(=O)C2(C(C#N)=C(N)N(c3cc(Cl)cc(Cl)c3)C3=C2C(=O)CC(C)(C)C3)c2ccccc21 (stereo unspecified)	NR2F2 inh 44 | Gal4-VP16 ctr inactive | COUP-TFII conf inactive
COc1cccc(/C=N/NC(=O)C(=O)Nc2ccccc2OC(F)(F)C(F)F)c1	none
Cc1ccc(-n2ncc3c2CCCC3NC(=O)CCC2=NNC(=O)CC2)cc1C (stereo unspecified)	none
CN(C)c1ccc(C=C2C=Cc3ccccc32)cc1	none
COc1ccc(N2CC(C)Cn3c2nc2c3c(=O)n(Cc3ccccc3)c(=O)n2C)c(OC)c1 (stereo unspecified)	none
O=C(CC1C=CCC1)OCCN1CCN(C2CN(Cc3cn(Cc4ccccc4Cl)nn3)S(=O)(=O)C2)CC1 (stereo unspecified)	none (no result: SRC1 inh, SRC3 inh, Gli-Sufu antag, NR5A2 inv ag)

High-throughput results from PubChem.
